# Among all 290,000 compounds or so, about 11,000 (3.8%) were called active. This excerpt belongs to a sample that is enriched for actives. A number with no mark means an inactive call.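 Rule for the calls: active = mean replicate inhibition above about 79%, with every replicate also reaching it (limit read from the data); inconclusive = only one of the two criteria met; inactive = mean below limit and not every replicate reaching it.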
# Molecular target: FAD-linked sulfhydryl oxidase ALR (Homo sapiens) (UniProt P55789)
# Sequence (P55789 whole entry, looked up): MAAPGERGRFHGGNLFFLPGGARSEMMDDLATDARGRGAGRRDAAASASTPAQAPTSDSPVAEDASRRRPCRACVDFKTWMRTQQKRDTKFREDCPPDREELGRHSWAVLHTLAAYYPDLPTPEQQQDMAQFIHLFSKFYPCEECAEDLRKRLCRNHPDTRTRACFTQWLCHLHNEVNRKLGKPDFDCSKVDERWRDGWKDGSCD
# Experiment: ALR-catalysed DTT oxidation blockers – biochemical, H2O2 detection, HRP-luminol luminescence, single point, primary screen (AID 485317)
# Details: purified ALR, stronger effect = higher value, concentration not given here
row,SMILES,inhibition
1,CC(=O)c1ccc(NC(=O)c2sc3nc4n(c(=O)c3c2C)CCCCC4)cc1,-6.68%
2,Cc1cc(NC(=O)CSc2nnc(-c3ccco3)n2N)no1,-0.748%
3,COc1ccccc1NC(=O)CSc1nnc(Cn2nnc(-c3ccccc3)n2)n1-c1ccccc1,-1.41%
4,CCCn1c(CCNc2nc(-c3ccc(OC)cc3)cs2)nc2ccccc21,12.7%
5,Cc1cc(C)n2nc(C(=O)OCC(=O)N(C)CC(=O)Nc3ccc(F)cc3)nc2n1,2.76%
6,COc1ccc(NC(=O)CSc2nc(NS(=O)(=O)c3ccc(C)cc3)cc(=O)[nH]2)cc1,98.9% (active)
7,O=C(Nc1cc(S(=O)(=O)N2CCOCC2)ccc1N1CCOCC1)c1c(F)cccc1Cl,0.0766%
8,Cc1ccn2c(=O)nc(SCC(=O)NCc3ccc4c(c3)OCO4)nc2c1,-1.9%
9,O=C1CSc2ccc(C(=O)NCc3ccccn3)cc2N1,-5.07%
10,CCn1c(SCC(=O)Nc2ccc(S(=O)(=O)Nc3onc(C)c3C)cc2)nnc1-c1ccccc1,53.3%
11,CCC(O)CNc1nc(-n2nc(C)cc2C)nc2sc3c(c12)CC(C)(C)OC3 (centres undefined),-2.25%
12,N/C(Cc1ccc([N+](=O)[O-])cc1)=N\OC(=O)COc1ccc2ccccc2c1,-17.6%
13,COc1ccccc1NC(=O)COC(=O)CNC(=O)C1CCCCC1,-0.565%
14,Cc1nn(CC#N)c(=O)n1N(C)c1ncc(C(F)(F)F)cc1Cl,0.914%
15,COc1ccc(-c2onc3ccc(C(C)=O)cc23)cc1,-6.5%
16,COc1ccccc1C(=O)OCC(=O)Nc1cccc(S(=O)(=O)NC2=NCCCCC2)c1,14.6%
17,CCN(CC)C(CNC(=O)CSc1nnnn1-c1cccc(F)c1)c1ccco1 (centres undefined),-5.32%
18,O=C(CSc1nccn1-c1cccc(F)c1)NC1CCCC1,-4.77%
19,CCC1S/C(=N/N=C/c2ccco2)NC1=O (centres undefined),-6.96%
20,O=C(O)c1ccccc1C(=O)Nc1ccccc1[N+](=O)[O-],-2.15%
21,Cc1cc(=O)[nH]c(SCc2ccc(Cl)cc2)n1,-9.56%
22,COc1ccc(/C=C/C(=O)c2ccc(OC)cc2O)cc1,-17.6%
23,COC(=O)c1c(-c2ccc(C)cc2)csc1N,97.8% (active)
24,Cc1nn(C)cc1C(=O)c1ccccc1,-7.74%

row,SMILES,inhibition
1,COc1cccc(C(O)Cc2nc3ccccc3n2C)c1OC (centres undefined),2.27%
2,CCCNC(=O)c1onc(CSc2ccc(F)cc2)c1C(=O)NC(C)C,3.87%
3,Oc1ccc2nc(Cc3ccccc3)[nH]c2c1,98.6% (active)
4,CS(=O)(=O)c1ccc(Cl)c(NC(=O)COC(=O)c2ncc(Cl)c(Cl)c2Cl)c1,0.688%
5,COc1ccc(NC2CCCN(C(=O)c3ccncc3)C2)cc1 (centres undefined),95.8% (active)
6,CCCc1cc(=O)[nH]c(SCC(=O)Nc2ccc(S(=O)(=O)N3CCCC3)cc2)n1,-1.58%
7,COc1ccc2ccn(C)c2c1,7.82%
8,CCOc1ccc(-c2nc(C)sc2CC(=O)O)cc1,-6.6%
9,CC(OC(=O)c1ccccc1NCCO)C(=O)Nc1ccnn1C(C)C (centres undefined),-3.31%
10,CC(=O)CCC(=O)c1ccc2ccccc2c1,-2.18%
11,CCOc1cc2[nH]c(=S)n(Cc3ccc(C(=O)N4CCN(C)CC4)cc3)c(=O)c2cc1OCC,-0.332%
12,CCOc1ccccc1NC(=O)Cc1cccs1,-14.8%
13,CCOC(=O)N1CCN(CC(=O)Nc2cc(C)nn2-c2nc3ccccc3s2)CC1,7.49%
14,C=CCC[C@H](Cc1ccc(F)cc1)C(=O)OC[C@@H](NC(=O)[C@@H](CC=C)CC(=O)N[C@H](CO)Cc1ccccc1)C(C)(C)C,2.91%
15,CC(NC(=O)COC(=O)CCC(=O)c1ccc(Cl)cc1)c1ccccc1 (centres undefined),-2.75%
16,Nn1c(SCC(=O)Nc2ccc3c(c2)CCC3)nnc1C1CC1,98.6% (active)
17,CC(C)C(NC(=O)c1c(F)cccc1F)C(=O)NNC(=O)c1ccccc1 (centres undefined),-7.7%
18,CCOC(=O)c1sc2nc(CSCC(=O)OCc3ccc(C(=O)OC)o3)[nH]c(=O)c2c1C,91.5% (active)
19,Cc1cc(=O)[nH]c(SCC(N)=O)c1C#N,-1.22%
20,Cc1cc(N/N=C\c2ccc(Br)cc2)nc(-n2nc(C)cc2C)n1,-2.32%
21,O=C(O)Cc1ccc(NCc2ccccc2Cl)cc1,97.2% (active)
22,O=C(CCc1ccc(S(=O)(=O)N2CCOCC2)cc1)OCC(=O)c1ccc(Br)cc1,3.41%
23,COC(=O)CN1C(=S)N(c2ccccc2)C(=O)C1CC(=O)Nc1ccc(Cl)cc1 (centres undefined),1.89%
24,COc1cc([N+](=O)[O-])ccc1NC(=O)COC(=O)CCOc1ccc(C)cc1,24.6%

row,SMILES,inhibition
1,CNC[C@H]1Oc2c(NC(=O)C3CCCCC3)cccc2C(=O)N([C@H](C)CO)C[C@@H]1C,-1.07%
2,CC(=O)Nc1ccc(C(=O)Nc2cccc(S(=O)(=O)NC3=NCCC3)c2)cc1,-4.84%
3,O=[N+]([O-])c1ccccc1Nc1ccc(O)cc1,99.6% (active)
4,COc1ccc2c(c1)C(=O)Nc1cc(Cl)ccc1N2,87.7% (active)
5,Cc1nnsc1C(=O)N/N=C/c1ccccc1Cl,-1.47%
6,COc1ccc(NC(=O)c2cc(-c3ccc(C)cc3)on2)cc1,-7.55%
7,O=C(NCc1ccco1)c1ccc([N+](=O)[O-])cc1Cl,-19%
8,COC(=O)/C=C/C(=O)NCc1ccco1,79.8% (active)
9,COC(=O)c1ccc(/C=C/c2c(-c3ccc(OC)cc3)sc3ccccc23)cc1,2.88%
10,COc1cc(OC)cc(C(=O)NCC(=O)OCC(=O)NC(C)CCc2ccccc2)c1 (centres undefined),-4.51%
11,Cc1noc(NS(=O)(=O)c2ccc(NC(=O)C34CCC(CC3)C4)cc2)c1C,6.47%
12,O=C(COC(=O)Cc1ccc([N+](=O)[O-])cc1)NC1CCCCCC1,3.75%
13,CCC(=O)N1CCN=C1SCc1ccc(F)cc1,98.7% (active)
14,CCOC(=O)[C@H]1[C@H]2COc3ccc(C)cc3[C@@H]2N2C(=O)CN(Cc3ccc(F)cc3)C(=O)[C@@]12C,-13.6%
15,COc1ccc(-c2n[nH]c(C)c2-c2ccccc2OC)c(O)c1,94.9% (active)
16,COc1ccc(-c2nc3c(s2)CCc2onc(-c4ccc(Br)cc4)c2-3)cc1,-11%
17,Cc1cc(=O)oc2cc(NC(=O)C(C)Oc3ccccc3)ccc12 (centres undefined),-2.52%
18,Cc1ccc(-c2csc(NC(=O)C3=COCCO3)n2)cc1C,83.7% (active)
19,CC(=O)Nc1ccc(S(=O)(=O)NCCC(=O)N2CCN(c3ccccc3Cl)CC2)cc1,0.296%
20,CCC(C)N(C(=O)CSc1nnnn1-c1ccccc1OC)C1CCS(=O)(=O)C1 (centres undefined),1.16%
21,C=CCc1cc(S(=O)(=O)c2ccc(O)c(CC=C)c2)ccc1O,87.7% (active)
22,O=C(c1ccco1)N1CCN(c2cccc(Cl)c2)CC1,12.7%
23,Oc1ccc(N=Nc2nccs2)c(O)c1,83.1% (active)
24,OC(COCc1ccco1)CN1CCN(c2ccccc2)CC1 (centres undefined),74.6%

row,SMILES,inhibition
1,O=C(c1ccc(Cl)s1)N(Cc1nnc(-c2ccccc2Cl)o1)C1CC1,-3.36%
2,O=C(Cn1cnc2c(OCc3ccccc3)ncnc21)NCCCn1ccnc1,-1.71%
3,COc1ccc(S(=O)(=O)Nc2ccc3c(c2)OCO3)cc1Cl,9.92%
4,COc1ccccc1C(=O)COC(=O)CSCC(=O)Nc1cc(C)on1,1.76%
5,Cc1nc2ccccc2c(=O)n1NC(=O)c1ccccc1,-10.2%
6,Cc1ccc(N2C(=O)SC(N(CC(=O)O)c3ccc(C)cc3)C2=O)cc1 (centres undefined),0.583%
7,COC(=O)c1c(NC(=O)CCCC(=O)O)sc2c1CCCCC2,-5.42%
8,C=CCC(Nc1ccccc1)c1cccc(OC)c1OC (centres undefined),98.9% (active)
9,Cc1ccc(-c2nc(CS(=O)CC(=O)NC3CCCC3)c(C)o2)cc1 (centres undefined),99.1% (active)
10,Cc1ccc(SCC(=O)Nc2nncs2)cc1,-6.08%
11,CC(C)(C)C(=O)CN1C2=NCCN2c2ccccc21,93.6% (active)
12,COc1ccc(S(=O)(=O)N(C)C[C@@H]2Oc3ccc(NS(=O)(=O)c4cn(C)cn4)cc3C(=O)N([C@@H](C)CO)C[C@@H]2C)cc1,0.531%
13,COc1ccc(CCNC(=O)C(=O)NCC2CCCN2S(=O)(=O)c2cccs2)cc1OC (centres undefined),-2.42%
14,CC(=O)Nc1cccc(C(=O)OCC(=O)NCc2cc(C)c(O)c(C)c2)c1,25.7%
15,O=C(CCl)NNc1cccc(Cl)n1,98.1% (active)
16,O=C(CSc1nc2ccccc2c(=O)[nH]1)Nc1nc(-c2ccc(Br)cc2)cs1,-3.23%
17,Cc1ccc(CC2C(=O)N(c3ccc(F)cc3)C(=O)C2C)cc1 (centres undefined),1.22%
18,O=c1cc(CO)oc(C(Nc2cccc([N+](=O)[O-])c2)c2ccccn2)c1O (centres undefined),94.5% (active)
19,Cc1ccc(N2C(=O)N3[C@@H]4c5ccccc5OC[C@@H]4[C@@H](c4ccccc4)[C@@]3(C)C2=O)cc1,3%
20,O=C(CN1C(=O)NC2(CCCC2)C1=O)OCCOc1ccc(F)cc1,-0.86%
21,Cc1nnc(SCC(=O)N2CCOCC2)[nH]c1=O,3.8%
22,CC(NC(=O)Nc1ccccc1)C(c1cccs1)N1CCN(c2ccccc2)CC1 (centres undefined),1.95%
